# Experimental data from the supplement of paper PMC7411054.
# Structures can show the parent of a compound that is named as a salt.
# What was measured:
# Conditions in all cases: treatment time: 24 h
# A549-CANX-COX4 = assay: phenotypically active (imaging signature differs from DMSO and reproducible) at any of 0.3-9 uM (binary (1 = active, 0 = inactive)); higher = active
# In short: (§1)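 Cells from fifteen gene-edited reporter lines (A549, HepG2 and WPMY1) were treated for 24 h at 0.3, 1, 3 or 9 µM and imaged live, four wells per condition. Features were normalised per well to solvent control wells. A condition deviated if ≥3 of 4 wells passed the 95th percentile of control Euclidean distances and was reproducible if its median replicate Pearson correlation beat the 95th percentile of non-replicates; phenotypic activity needed both.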
# A549-TP53BP1-CLTA = assay: as above
# In short: as §1
# HepG2-ACTB-RAB5A = assay: as above
# In short: as §1
# HepG2-CANX-COX4 [1] = assay: as above
# In short: as §1
# HepG2-GM130-SQSTM1 [2] = assay: as above
# In short: as §1
# HepG2-TP53BP1-CLTA = assay: as above
# In short: as §1
# HepG2-TUBA1B-RELA [3] = assay: as above
# In short: as §1
# WPMY1-ACTB-RAB5A [4] = assay: as above
# In short: as §1
# WPMY1-CANX-COX4 = assay: as above
# In short: as §1
# WPMY1-GM130-SQSTM1 [5] = assay: as above
# In short: as §1
# WPMY1-TP53BP1-CLTA = assay: as above
# In short: as §1
# WPMY1-TUBA1B-RELA = assay: as above
# In short: as §1
# A549-ACTB-RAB5A = assay: as above
# In short: as §1
# A549-GM130-SQSTM1 = assay: as above
# In short: as §1
# A549-TUBA1B-RELA = assay: as above
# In short: as §1
# HepG2-CANX-COX4 [6] = assay: lowest phenotypically active concentration; higher = less potent
# In short: as §1
# HepG2-GM130-SQSTM1 [7] = assay: as above
# In short: as §1
# HepG2-TUBA1B-RELA [8] = assay: as above
# In short: as §1
# WPMY1-ACTB-RAB5A [9] = assay: as above
# In short: as §1
# WPMY1-GM130-SQSTM1 [10] = assay: as above
# In short: as §1
SMILES,phenotypically active (A549-CANX-COX4),phenotypically active (A549-TP53BP1-CLTA),phenotypically active (HepG2-ACTB-RAB5A),phenotypically active (HepG2-CANX-COX4 [1]),phenotypically active (HepG2-GM130-SQSTM1 [2]),phenotypically active (HepG2-TP53BP1-CLTA),phenotypically active (HepG2-TUBA1B-RELA [3]),phenotypically active (WPMY1-ACTB-RAB5A [4]),phenotypically active (WPMY1-CANX-COX4),phenotypically active (WPMY1-GM130-SQSTM1 [5]),phenotypically active (WPMY1-TP53BP1-CLTA),phenotypically active (WPMY1-TUBA1B-RELA),phenotypically active (A549-ACTB-RAB5A),phenotypically active (A549-GM130-SQSTM1),phenotypically active (A549-TUBA1B-RELA),lowest phenotypically active concentration (HepG2-CANX-COX4 [6]) [µM],lowest phenotypically active concentration (HepG2-GM130-SQSTM1 [7]) [µM],lowest phenotypically active concentration (HepG2-TUBA1B-RELA [8]) [µM],lowest phenotypically active concentration (WPMY1-ACTB-RAB5A [9]) [µM],lowest phenotypically active concentration (WPMY1-GM130-SQSTM1 [10]) [µM]
CNC(=O)c1c(-c2ccc(F)cc2)oc2cc(N(CCO)S(C)(=O)=O)c(C3CC3)cc12 [nesbuvir],0 (inactive),0 (inactive),0 (inactive),0 (inactive),0 (inactive),0 (inactive),0 (inactive),0 (inactive),0 (inactive),0 (inactive),0 (inactive),0 (inactive),–,–,–,–,–,–,–,–
O=S(c1ccccc1)c1ccc2nnnn2n1 (configuration not stated),0 (inactive),–,0 (inactive),0 (inactive),0 (inactive),–,0 (inactive),0 (inactive),1 (active),0 (inactive),–,1 (active),1 (active),0 (inactive),0 (inactive),–,–,–,–,–
CN1C/C(=C/c2ccc(B(O)O)cc2)C(=O)/C(=C/c2ccc(B(O)O)cc2)C1,1 (active),1 (active),1 (active),1 (active),1 (active),1 (active),1 (active),1 (active),1 (active),1 (active),1 (active),1 (active),–,–,–,3,3,3,3,≤ 0.3
Nc1ccn([C@@H]2O[C@H](CO)[C@@H](O)[C@H]2O)c(=O)n1 [Cytidine],0 (inactive),0 (inactive),0 (inactive),0 (inactive),0 (inactive),0 (inactive),0 (inactive),0 (inactive),0 (inactive),0 (inactive),0 (inactive),0 (inactive),–,–,–,–,–,–,–,–
CC[C@@H]1C(=O)OC[C@@H]1Cc1cncn1C [Pilocarpine hydrochloride],0 (inactive),0 (inactive),0 (inactive),0 (inactive),0 (inactive),0 (inactive),0 (inactive),0 (inactive),0 (inactive),0 (inactive),0 (inactive),0 (inactive),–,–,–,–,–,–,–,–
CCN(CC)CCOC(=O)C1(C2CCCCC2)CCCCC1 [dicycloverine],0 (inactive),0 (inactive),0 (inactive),0 (inactive),0 (inactive),0 (inactive),0 (inactive),0 (inactive),0 (inactive),0 (inactive),0 (inactive),0 (inactive),–,–,–,–,–,–,–,–
C[C@@H](c1ncncc1F)[C@](O)(Cn1cncn1)c1ccc(F)cc1F [voriconazole],0 (inactive),0 (inactive),0 (inactive),0 (inactive),0 (inactive),0 (inactive),0 (inactive),0 (inactive),0 (inactive),0 (inactive),0 (inactive),0 (inactive),–,–,–,–,–,–,–,–
Cc1nc(NC(=O)N2CCC[C@H]2C(N)=O)sc1-c1csc(C(C)(C)C)n1,0 (inactive),1 (active),1 (active),1 (active),1 (active),1 (active),1 (active),0 (inactive),1 (active),0 (inactive),1 (active),0 (inactive),–,–,–,3,3,3,–,–
CCN1CCN(c2ccc(Nc3cc(N(C)C(=O)Nc4c(Cl)c(OC)cc(OC)c4Cl)ncn3)cc2)CC1,0 (inactive),0 (inactive),0 (inactive),0 (inactive),0 (inactive),0 (inactive),0 (inactive),1 (active),0 (inactive),1 (active),0 (inactive),0 (inactive),–,–,–,–,–,–,9,9
CCN1CCN(C(c2cccnc2)c2cc(Cl)c3cccnc3c2O)CC1 (configuration not stated),1 (active),1 (active),1 (active),1 (active),1 (active),1 (active),1 (active),1 (active),1 (active),0 (inactive),1 (active),0 (inactive),–,–,–,9,9,9,9,–
COc1cc2nccc(Oc3ccc(NC(=O)NC4CC4)c(Cl)c3)c2cc1C(N)=O [lenvatinib],0 (inactive),0 (inactive),0 (inactive),0 (inactive),0 (inactive),0 (inactive),0 (inactive),1 (active),0 (inactive),0 (inactive),0 (inactive),0 (inactive),–,–,–,–,–,–,1,–
COc1cc([C@@H]2c3cc4c(cc3[C@@H](O[C@@H]3O[C@@H]5CO[C@@H](C)O[C@H]5[C@H](O)[C@H]3O)[C@H]3COC(=O)[C@H]23)OCO4)cc(OC)c1O [etoposide],1 (active),1 (active),1 (active),1 (active),1 (active),1 (active),1 (active),1 (active),1 (active),1 (active),1 (active),1 (active),–,–,–,1,1,1,1,1
OCc1ccccc1O[C@@H]1O[C@H](CO)[C@@H](O)[C@H](O)[C@H]1O [Salicin],0 (inactive),0 (inactive),0 (inactive),0 (inactive),0 (inactive),0 (inactive),0 (inactive),0 (inactive),0 (inactive),0 (inactive),0 (inactive),0 (inactive),–,–,–,–,–,–,–,–
CCN1CCN(c2cc(-c3ccc(F)cc3)c3c(n2)CCCCCC3)CC1 [blonanserin],0 (inactive),1 (active),1 (active),1 (active),1 (active),1 (active),1 (active),1 (active),0 (inactive),0 (inactive),1 (active),1 (active),–,–,–,9,9,3,9,–
CCN(CC)CCCC(C)Nc1ccnc2cc(Cl)ccc12 (configuration not stated) [chloroquine],0 (inactive),1 (active),1 (active),1 (active),1 (active),1 (active),1 (active),1 (active),1 (active),1 (active),1 (active),1 (active),–,–,–,9,3,1,3,3
CC(C)CCN1c2nc(Nc3cc(F)c(O)c(F)c3)ncc2N(C)C(=O)C1C (configuration not stated),0 (inactive),1 (active),1 (active),1 (active),1 (active),1 (active),1 (active),1 (active),1 (active),1 (active),1 (active),1 (active),–,–,–,3,1,3,3,≤ 0.3
CCCCC1C(=O)N(c2ccccc2)N(c2ccc(O)cc2)C1=O (configuration not stated) [oxyphenbutazone],0 (inactive),0 (inactive),0 (inactive),0 (inactive),0 (inactive),0 (inactive),0 (inactive),0 (inactive),0 (inactive),0 (inactive),0 (inactive),1 (active),–,–,–,–,–,–,–,–
O=c1cc(-c2cccc3c2Sc2ccccc2S3)oc(N2CCOCC2)c1,0 (inactive),0 (inactive),1 (active),1 (active),1 (active),1 (active),1 (active),1 (active),1 (active),1 (active),1 (active),0 (inactive),–,–,–,3,9,9,3,9
Cc1ccc(C(=O)c2cc(O)c(O)c([N+](=O)[O-])c2)cc1 [tolcapone],0 (inactive),0 (inactive),0 (inactive),0 (inactive),0 (inactive),0 (inactive),0 (inactive),0 (inactive),0 (inactive),0 (inactive),0 (inactive),0 (inactive),–,–,–,–,–,–,–,–
CC1(C)NC(=O)N(c2ccc([N+](=O)[O-])c(C(F)(F)F)c2)C1=O [nilutamide],0 (inactive),0 (inactive),0 (inactive),0 (inactive),0 (inactive),0 (inactive),0 (inactive),0 (inactive),0 (inactive),0 (inactive),0 (inactive),0 (inactive),–,–,–,–,–,–,–,–
Oc1ccc(Nc2nc(-c3ccc(Cl)cc3)cs2)cc1,1 (active),1 (active),0 (inactive),1 (active),1 (active),0 (inactive),0 (inactive),1 (active),1 (active),1 (active),1 (active),1 (active),–,–,–,9,9,–,3,3
Cc1c2oc3c(C)ccc(C(=O)NC4C(=O)NC(C(C)C)C(=O)N5CCCC5C(=O)N(C)CC(=O)N(C)C(C(C)C)C(=O)OC4C)c3nc-2c(C(=O)NC2C(=O)NC(C(C)C)C(=O)N3CCCC3C(=O)N(C)CC(=O)N(C)C(C(C)C)C(=O)OC2C)c(N)c1=O (configuration not stated) [Actinomycin D],1 (active),1 (active),1 (active),1 (active),1 (active),1 (active),1 (active),1 (active),1 (active),1 (active),1 (active),1 (active),–,–,–,≤ 0.3,≤ 0.3,≤ 0.3,≤ 0.3,≤ 0.3
O=c1[nH]cc(F)c(=O)[nH]1 [5-Fluorouracil],1 (active),1 (active),1 (active),1 (active),1 (active),1 (active),1 (active),0 (inactive),0 (inactive),0 (inactive),1 (active),0 (inactive),–,–,–,3,3,3,–,–
CN1C(=O)CC(c2ccccc2)C1=O (configuration not stated) [phensuximide],0 (inactive),0 (inactive),0 (inactive),0 (inactive),0 (inactive),0 (inactive),0 (inactive),0 (inactive),0 (inactive),0 (inactive),0 (inactive),0 (inactive),–,–,–,–,–,–,–,–
Cc1cc(C(C)(C)C)c(O)c(C)c1CC1=NCCN1 [oxymetazoline],0 (inactive),0 (inactive),0 (inactive),0 (inactive),0 (inactive),0 (inactive),0 (inactive),0 (inactive),0 (inactive),1 (active),0 (inactive),0 (inactive),–,–,–,–,–,–,–,3
